The list is not random: actives were taken first. Their share in the collection is about 2.2%.
aSyn 5UTR inh: 5' untranslated region of α-synuclein, MLPCN primary screen. alpha-synuclein 5'UTR reporter, inhibitor activity. 300,000 compounds, 0.82% hits. AID 1813. inhibition, % (tested at 7.5 µM); in the data active = inhibition above about 60%;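 also: H4 neuroglioblastoma cells stably carrying SNCA 5'UTR luciferase fusion; 0% = DMSO wells and 100% = positive control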
BaF3 tox: counter-screen for JAK2V617F inhibitors: parental Ba/F3 viability inhibitors; 220,000 compounds, 1.1% hits; CellTiter-Glo ATP luminescence; inhibition, % at 5.6 µM;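 active = inhibition above a per-campaign cutoff, the mean inhibition of all tested compounds plus 3 SD, cut at about 27% in these data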;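 also: 0% = DMSO wells and 100% = JAK Inhibitor I control wells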
KLF5 inhibitor: inhibitors of KLF5 expression; DLD-1 KLF5 promoter-luciferase reporter, luminescence; inhibition, % at 5 µM; 290,000 compounds, 0.23% hits;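 active = inhibition above a per-plate limit of that plate's mean compound inhibition plus 3 SD, cut at about 60% in these data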;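 also: 0% = DMSO wells and 100% = LY294002 at 200 µM; higher means less KLF5 promoter-driven luciferase light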
APP transl inh: APP translation inhibition; 190,000 compounds, 0.82% hits; SH-SY5Y APP 5'UTR-luciferase reporter, luminescence; inhibition, % at 2 µM; AID 1285;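 active = inhibition above a set limit, derived from the sample mean plus 3 SD, cut at about 45% in these data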
Ba/F3 V617F tox: loss of viability in JAK2V617F-driven Ba/F3 cells | Ba/F3 EpoR-JAK2V617F viability, ATP luminescence | inhibition, % at 5.6 µM | 220,000 compounds, 1.1% hits | AID 1446;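 active = inhibition above the campaign mean plus 3 SD over all tested compounds, cut at about 24% in these data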;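 also: cytokine-independent growth of Ba/F3 cells driven by EpoR plus mutant JAK2; 0% = DMSO-treated cells and 100% = JAK inhibitor I control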
IEC-6 cytotox: IEC-6 cytotoxicity, counter-screen for KLF5 inhibitors | luminescence viability | inhibition, % at 5 µM | 290,000 compounds, 0.78% hits | AID 1825; in the data active = inhibition above about 22%;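 also: 0% = plate median of test compound wells and 100% = cytotoxic reference compound wells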
* hit, by the source's call; x = no result shown.

SMILES | aSyn 5UTR inh | BaF3 tox | KLF5 inhibitor | APP transl inh | Ba/F3 V617F tox | IEC-6 cytotox
CC(C)c1nnc(NC(=O)c2nc(S(=O)(=O)Cc3ccccc3F)ncc2Cl)s1 | -72 | x | -2 | x | x | 18
N/C(=N\OC(=O)c1cc([N+](=O)[O-])ccc1Cl)c1cccnc1 | 88* | 2 | -29 | x | -1 | 0
C=C(C)COc1ccc(-c2n[nH]c(C)c2-c2ccc(Br)cc2)c(O)c1 | 19 | 2 | 6 | 67* | -2 | 0
C=CCNC(=S)N/N=C(\C)c1ccccn1 | 86* | 91* | 54 | 93* | 98* | 91*
CC(C)C(C)N(Cc1cccc(C(=O)O)c1)C(=O)c1ccc2ccccc2n1 (stereo not given) | -8 | x | x | x | x | x
CCN(c1ccccc1)S(=O)(=O)c1ccc(OC)c(NC(=O)CN(C)C)c1 | -8 | 33* | -14 | 0 | 12 | -2
NC(=O)NC(=O)CN1c2cccc3cccc(c23)S1(=O)=O | -3 | x | -32 | x | x | -1
CCOc1ccc(OCC(=O)Nc2nccs2)cc1 | 69* | 12 | 23 | -157 | -1 | 2
COc1cccc(C2CC(=O)Nc3cc4c(cc32)CCC4)c1 (stereo not given) | 84* | 45* | 43 | 57* | 38* | 46*
Cc1nn(Cc2c(F)c(F)c(F)c(F)c2F)c(C)c1NC(=O)c1cccc(COc2ccccc2Cl)c1 | -97 | 2 | -202 | -151 | 0 | -4
COc1ccc(-n2ncc3c2CC(C)(C)CC3NC(=O)c2ccoc2C)cc1 (stereo not given) | 1 | x | -41 | x | x | -2
COc1cc(OC)cc(C(=O)NNC(=S)NC(=O)c2cccnc2)c1 | -31 | x | -7 | x | x | 4
Cc1ccc(Cl)cc1NS(=O)(=O)c1ccc2oc(=O)ccc2c1 | 7 | x | -15 | x | x | 2
c1ccc2nc(-c3ccc(N4CCOCC4)cc3)ccc2c1 | 104* | 5 | -48 | x | -2 | -6
Cc1cc(/C=N/NC(N)=S)c(C)n1-c1ccc(Br)cc1 | 6 | 14 | 5 | -22 | 10 | 6
COc1cccc(OCCNC(=O)c2cccc(OC)c2)c1 | 21 | 1 | -20 | 45* | -6 | 8
Cc1cc(C(=O)N/N=C/c2cc(Br)ccc2OC(=O)c2ccc(Br)cc2)n[nH]1 | 84* | 4 | -4 | 32 | 3 | -1
Cc1cc(C)n(-c2nc(NCCCN(C)C)c3c4c(sc3n2)CCCC4)n1 | -36 | 1 | -20 | x | 4 | 8
Cc1cccc(N2CCN(S(=O)(=O)c3ccc4c(c3)CCCN4C(=O)C3CCC3)CC2)c1C | -2 | x | 2 | x | x | 6
COc1ccc(C(=O)Nc2cnn(Cc3ccc(Cl)cc3)c2)cc1OC | 43 | 36* | 38 | -2 | 35* | 2
CN(C)c1ccc(-c2ccc3c(=O)c4ccccc4n(C)c3c2)cn1 | -106 | x | -140 | x | x | -2
COc1ccc(-c2nc(NC(=O)C3CC(=O)N(c4ccc5c(c4)OCCO5)C3)sc2C)cc1 (stereo not given) | -1 | 53* | -11 | -6 | 45* | 6
CCN1CCN(C(=S)Nc2ccc(Cl)cc2)CC1 | -5 | 35* | 14 | -5 | 25* | -1
CCNC(=O)CN(c1ccc(F)cc1)S(=O)(=O)c1ccc2c(c1)OCCO2 | 9 | x | -19 | x | x | 1
N=c1n(CCN2CCOCC2)c2ccccc2n1CC(=O)c1ccc(Cl)c(Cl)c1 | -66 | 2 | -1 | -12 | -1 | 3
SMILES | aSyn 5UTR inh | BaF3 tox | KLF5 inhibitor | APP transl inh | Ba/F3 V617F tox | IEC-6 cytotox
O=[N+]([O-])c1ccc(Sc2cccc3cccnc23)c([N+](=O)[O-])c1 | -5 | -1 | -13 | 55* | -5 | 0
CCCSc1nsc(SCCC)c1C#N | -41 | 2 | -14 | -1 | -4 | 1
COc1ccc(CCNC(=O)CSc2nnnn2-c2ccccc2)cc1 | -15 | -2 | -15 | 48* | -4 | -4
Fc1ccc(CSc2ccc3nnc(-c4cccnc4)n3n2)cc1 | 20 | 2 | -13 | -12 | 0 | 2
Cc1cc(C[n+]2ccccc2)c2nsnc2c1 | 3 | 59* | -33 | 10 | 59* | 2
Cc1ccc(NC2=CC(=O)C(=O)c3ccccc32)cc1 | 103* | 10 | -57 | -30 | 4 | 2
COc1cccc(NC(=O)C2CCCN(S(=O)(=O)c3cccc4cccnc34)C2)c1 (stereo not given) | 14 | 3 | -13 | -20 | 0 | -8
CCOc1ccc(CCNC(=O)c2ccc(=O)[nH]c2)cc1OCC | -30 | x | 4 | x | x | 1
Nc1nc(Nc2ccccc2)nc(N2CCOCC2)c1[N+](=O)[O-] | 17 | 5 | -11 | 58* | -1 | -6
COc1ccccc1NCCC(=O)O | 4 | -3 | -42 | x | 0 | -12
Cc1cccc(NC(=O)c2onc3c2CCCC3)n1 | 86* | -1 | -51 | -158 | -1 | 10
Cc1ccc(-c2cnn(-c3ccccc3)c2N)cc1 | -69 | x | -17 | x | x | 10
O=C(NNC(=O)c1cccnc1SCc1cccc([N+](=O)[O-])c1)c1ccc(F)cc1 | -1 | 7 | 8 | 20 | 0 | -11
Cc1ccc(S(=O)(=O)NCc2cccnc2)cc1C(=O)N1CCCC1 | -1 | x | -1 | x | x | -1
O=C(NCc1cccc(CNC(=O)C(=O)NCc2ccco2)c1)C(=O)NCc1ccco1 | 17 | 4 | -3 | 11 | -5 | 2
O=C1c2ccccc2C(=O)C1c1nccc2ccccc12 | 99* | 4 | -22 | -100 | 1 | 1
COc1ccc(S(=O)(=O)N2c3cc(Cl)ccc3Oc3nc4ccccc4nc32)cc1 | 100* | -1 | -7 | -17 | -5 | 5
COc1ccc(OC)c(S(=O)(=O)Nc2c(C)cccc2C)c1 | 3 | 11 | 3 | -8 | 3 | 0
COc1ccc(C(=O)c2c(C(F)(F)F)oc3c2C(=O)c2ccccc2C3=O)cc1OC | 111* | 5 | -35 | 19 | 3 | 2
Cc1ccc(O)c(NC(=O)CCC2CCCCC2)c1 | -152 | 58* | -105 | -64 | 73* | -2
Oc1ccc2ccccc2c1N=Nc1ccccc1F | -13 | 1 | 6 | x | 0 | 8
O=C1C2C3c4ccccc4C(c4ccccc43)C2C(=O)N1c1ccncc1 (stereo not given) | 21 | 71* | 5 | 22 | 66* | -3
COc1ccc(-n2cc(-c3ccc(OC(F)F)cc3)[n+]3c2CCCCC3)cc1 | 15 | 64* | 6 | -6 | 72* | 10
CC(C)(C)c1ccc(CSc2nnc(-c3ccccn3)n2Cc2ccco2)cc1 | 9 | 6 | -30 | -10 | -1 | -2
CSc1ccc(/C=C(\NC(=O)c2ccc(C)cc2)C(=O)NN)cc1 | 7 | 57* | -16 | x | 13 | -4
CC(=O)c1c(C)oc2ccc(N(C(C)=O)S(=O)(=O)c3ccc(Cl)c([N+](=O)[O-])c3)cc12 | 112* | 0 | -20 | -1 | -6 | -2
CC1c2cc3c(cc2CCN1CC(=O)Nc1ccccc1)OCCCO3 (stereo not given) | -6 | x | 10 | x | x | 6

Screening results: PubChem BioAssay, several laboratories
